# Test results reported in the supplement of paper PMC6555819.
# Experiments:
# Assay in all cases: PBM binding z-score (relative to random genomic background probes); higher = stronger binding; sequences stand for … in GC…GCGATTGACAGCGTAGAATGAAGG
# [1] = test system: RARb homodimer (NR concentration 270 nM)
# Method in brief: (§1)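 Binding z-scores take random background probes as their reference. They come from custom Agilent 4×180K protein-binding microarrays incubated 1 h with ligand-free nuclear receptor dimers, with antibodies against each partner (one per run) detecting binding. Scanned fluorescence was regression-normalized.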
# [2] = test system: RARg:RXRa (NR concentration 270 nM, RXRa partner concentration 90 nM)
# Method in brief: as §1
# [3] = test system: RARg homodimer (NR concentration 270 nM)
# Method in brief: as §1
# [4] = test system: RXRa DBDmut IVT, anti-RXR (DBD mutation: RXRa K156A/R161A, NR concentration 90 nM)
# Method in brief: as §1
# [5] = test system: RXRa homodimer (NR concentration 180 nM)
# Method in brief: as §1
# [6] = test system: THRa:RXRa (NR concentration 90 nM, RXRa partner concentration 90 nM)
# Method in brief: as §1
# [7] = test system: THRa homodimer (NR concentration 90 nM)
# Method in brief: as §1
# [8] = test system: VDR homodimer (NR concentration 270 nM)
# Method in brief: as §1
Sequence,PBM binding z-score [1],PBM binding z-score [2],PBM binding z-score [3],PBM binding z-score [4],PBM binding z-score [5],PBM binding z-score [6],PBM binding z-score [7],PBM binding z-score [8]
CCTTTTAGTTGACCATAAGGGCAACCGAAGCTCG,2.13,1.55,1.08,0.818,0.506,1.8,1.51,0.92
ACTTTCGGGTCAACGAGGTTATAGCACGCGTATA,3.85,5.69,5.44,3.12,6.2,4.62,3.51,4.05
TCTCGGAGGAGACGAAAGGTCAGAGCTCGACATC,4.19,3.79,3.46,0.134,4.08,2.42,0.0723,0.0625
TCGTATAGGTAAAGGTGAAAGTCGAACGATATGA,1.77,1.52,1.35,0.714,2.12,1.24,-0.212,0.0316
CCGGCTGGGGCAAAGGTTACCATACTCAGTACGA,2.25,3.68,1.69,-0.158,3.6,1.77,-0.377,-0.169
TTTGCTAGGTCAACGATGGTCAGCTAATCTGCTA,3.69,4.05,5.28,1.02,2.67,3.33,1.02,0.00226
CCTTCTGGGCCATCAGGTCATTGATATCAACGTT,2.61,2.3,2.36,0.59,1.46,3.19,2.98,1.83
CGAACTAGGTCATCGACAGGACAGTGAATAGTAA,2.75,4.84,4.87,2.2,2.72,3.06,0.98,1.39
TTACCAAGGCGAAAGGTCGTTGATGCACGCCTTG,1.7,2.04,1.11,0.253,2.66,1.44,-0.366,1.13
AGAACGAGGGCAATGACTTGATAGCACGGGTGGC,1.08,1.18,1.67,1.64,1.08,0.826,0.042,0.435
CGTCCAATGTCAGAGAGGTCAGTGAATGCCGAGT,4.14,3.35,3.8,1.27,2.57,2.75,1.37,2.91
CCTACTGGGACACGAAAGGTCATTGATTCAGTGA,4.97,4.63,4.53,0.718,5.12,3.77,1.35,2.67
TCGAGTAGGTTAGTCGGGGCATTCATCCAACATA,0.534,-0.0149,0.214,0.518,0.053,1.19,0.047,0.435
ACTCGCAGGACAAAGGTCAGAGCTACGCCAGTGA,4.26,5.2,5.21,0.845,5.45,3.03,0.0955,0.474
CCTACTGGGCCACGAAAGGTCATTGATTCAGTGA,4.53,4.73,4.37,0.61,5.18,3.67,0.798,2.59
CCTGACAGGTGAGAAGGTAACTCAGCCTCGATTA,0.33,0.701,0.393,-0.0911,0.509,0.346,-0.0701,-0.656
CGTCCAAGGTCAGAGATGTCAGTGAATGCCGAGT,3.66,4.35,5.29,2.72,3.3,3.29,1.9,1.82
CATGCAGGGTCAGCTAGGCCAGAGTAGGGACGGC,3.19,4.53,5.06,1.71,4.75,3,0.624,1.16
ACTATTAGTGGAGACGAGGGCAACCGATAGGTTG,0.803,0.333,0.653,0.323,0.276,1.45,-0.218,0.427
AGTCAAAGCTCATCTAGGTAACGTAAGATATGCT,-0.617,0.0208,0.207,-0.43,0.198,0.467,-0.333,-0.256
CCACGGAGGACAACAGGAGGTCAGAGCTGCCAGA,3.72,3.61,3.45,0.466,2.08,2.8,1.28,1.48
GCTTACGGGTCAAAGGTTATAGGATGAATAGAAT,3.6,6.89,4.67,2.7,9.57,3.78,0.0155,1.65
AGAACAAGGGCAATGAGTTGATAGCACGGGTGGC,0.907,1.1,1.4,1.14,0.654,0.418,-0.2,2.73
TCATAAAGGTAAATGCTAGGTGAAAGTCCGATCT,0.719,1.03,0.541,1.87,1.05,2.03,0.511,0.333
TCTTGTCGATCAACAGGAGGTTAAGAAAGATCGA,0.439,0.322,0.198,0.168,0.805,0.59,-0.736,-0.499
CCTATAAGTTGACCATAAGGGCAACCGAAGCTCG,2.31,2.2,1.31,0.769,0.942,2.44,1.2,1.32
TGAATGAGGTTATACGATCAGGGAACGTTGCAAA,0.016,1.31,1.01,0.956,2.06,1.8,0.24,0.274
AATACAGGGTCACTAGGCCATAGTAGGTACGAAT,3.38,5.37,4.61,2.58,5.6,3.55,1.24,2.98
AACACAGGGTCACTAGGCCAGAGTAGGTACGAAT,3.3,5.06,4.83,2.79,5.24,3.3,1.02,2.44
